In PubChem BioAssay (NCATS) one finds activity, negative = inhibition data, which are given here for 23 compounds.

Each structure is given as a SMILES string. “And” between values parts separate entries of the source, which are not always exact repeats. Identical values can stand only once. Records with an inconclusive call do not appear. Unmarked numbers belong to inactive results. Calls come from the whole dose curve; as a rule, active = well fitted inhibition curve with a large enough effect; inconclusive = small, poorly fitted or top-dose-only effect; inactive = flat fitted curve, though single readings scatter.

A short description of one assay: qHTS profiling for inhibitors of Plasmodium falciparum proliferation (AID 504749).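 Note: 0% = DMSO vehicle and full inhibition = artemisinin control; nearly all actives have a fitted effect of over 60% in size.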 Conditions: P. falciparum in erythrocytes, SYBR Green DNA, 72 h; at 12.8 µM (top of the series); parasite line A. A digest of the protocol:
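Fluorescence of SYBR Green-bound parasite DNA, read at 485/535 nm, served as the growth measure. Infected erythrocytes were cultured with compound 72 h; artemisinin (0.29 uM) and DMSO wells defined the normalization range.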
On to `CC(=O)CCCCn1c(=O)c2c(ncn2C)n(C)c1=O`, for which the activity, negative = inhibition was -2.51%.

`CCN(CC)CCOC(=O)c1ccc(N)cc1`: the activity, negative = inhibition is -0.702%. As to `CCN(CC)C(=O)c1ccc(O)c(OC)c1`, the activity, negative = inhibition was 6.06%.

The same assay, now with this note: P. falciparum in erythrocytes, SYBR Green DNA, 72 h; at 28.7 µM (top of the series); parasite line A.
Consider `O=C1NCC2(CCN(CCc3ccccc3)CC2)O1`, for which the activity, negative = inhibition was 12%.

`CCOC(=O)O[C@]1(C(=O)OCCl)CC[C@@H]2[C@H]3CCC4=CC(=O)C=C[C@]4(C)[C@@H]3[C@@H](O)C[C@@]21C`: the activity, negative = inhibition is -7.57%. With `CC(=O)c1ccc(S(=O)(=O)NC(=O)NC2CCCCC2)cc1`, the activity, negative = inhibition is 3.57%. Same read-out and setting: in the case of `O=c1[nH]cnc2c1ncn2[C@H]1CC[C@@H](CO)O1` it was -0.993%; in that of `NCCS`, 9.12%; in that of `O=C(O)c1cc(-c2ccccc2)nc2ccccc12`, -2.25%. Same read-out and setting: in the case of `COc1ccccc1N1CCN(CCCNc2cc(=O)n(C)c(=O)n2C)CC1` it was -3.41% and -6.84%; in that of `C[C@@H](O)[C@H]1C(=O)N2C(C(=O)O)=C(S[C@@H]3CN[C@H](C(=O)N(C)C)C3)[C@H](C)[C@H]12`, 10.4%; in that of `CN(C)CCC(c1ccccc1)c1ccccn1` (centres undefined), 8.91%. In the case of `NC(N)=Nc1nc(CSCC/C(N)=N/S(N)(=O)=O)cs1`, the activity, negative = inhibition is -15%. Same read-out and setting: the figure for `O=C(O)Cc1cccc2ccccc12` is 12.1%. Same read-out and setting: in the case of `O=C1NC(=O)C(c2ccccc2)(c2ccccc2)N1` it was 3.02%; in that of `O=C1Nc2ccc(Cl)cc2C(C#CC2CC2)(C(F)(F)F)O1` (centres undefined), -18.6%.

For `CCN1CCC[C@H]1CNC(=O)c1cc(S(N)(=O)=O)ccc1OC`, the activity, negative = inhibition was 7.08%. Still for that read-out and setting: in the case of `Cc1cccc(C)c1OCC(C)N` (centres undefined) it was 7.67%; in that of `C[N+](C)(C)CCCCCC[N+](C)(C)C`, 4.23%; in that of `CCN(CC)CCNC(=O)c1ccc(N)cc1`, 6.98%.

`O=C(NCCN1CCOCC1)c1ccc(Cl)cc1`: the activity, negative = inhibition is 9.62%. Same read-out and setting: in the case of `CC1(C)O[C@H]2C[C@@H]3[C@H]4CCC5=CC(=O)C=C[C@]5(C)[C@@]4(F)[C@@H](O)C[C@]3(C)[C@]2(C(=O)CO)O1` it was -0.373%; in that of `CCN(CC)C(=O)c1ccc(O)c(OC)c1`, 14.7%. The same measure, in the same setting: in the case of `CCCNC(=O)NS(=O)(=O)c1ccc(Cl)cc1` it was 14.4%.
